Test results published in ChEMBL document CHEMBL2218924, “A broad activity screen in support of a chemogenomic map for kinase signalling research and drug discovery” (Biochem J, 2013).

Experiments:
[1] = target: T1, Ephrin type-A receptor 3 (Homo sapiens) (UniProt P29320); conditions: at 10 µM
T1 sequence (whole entry): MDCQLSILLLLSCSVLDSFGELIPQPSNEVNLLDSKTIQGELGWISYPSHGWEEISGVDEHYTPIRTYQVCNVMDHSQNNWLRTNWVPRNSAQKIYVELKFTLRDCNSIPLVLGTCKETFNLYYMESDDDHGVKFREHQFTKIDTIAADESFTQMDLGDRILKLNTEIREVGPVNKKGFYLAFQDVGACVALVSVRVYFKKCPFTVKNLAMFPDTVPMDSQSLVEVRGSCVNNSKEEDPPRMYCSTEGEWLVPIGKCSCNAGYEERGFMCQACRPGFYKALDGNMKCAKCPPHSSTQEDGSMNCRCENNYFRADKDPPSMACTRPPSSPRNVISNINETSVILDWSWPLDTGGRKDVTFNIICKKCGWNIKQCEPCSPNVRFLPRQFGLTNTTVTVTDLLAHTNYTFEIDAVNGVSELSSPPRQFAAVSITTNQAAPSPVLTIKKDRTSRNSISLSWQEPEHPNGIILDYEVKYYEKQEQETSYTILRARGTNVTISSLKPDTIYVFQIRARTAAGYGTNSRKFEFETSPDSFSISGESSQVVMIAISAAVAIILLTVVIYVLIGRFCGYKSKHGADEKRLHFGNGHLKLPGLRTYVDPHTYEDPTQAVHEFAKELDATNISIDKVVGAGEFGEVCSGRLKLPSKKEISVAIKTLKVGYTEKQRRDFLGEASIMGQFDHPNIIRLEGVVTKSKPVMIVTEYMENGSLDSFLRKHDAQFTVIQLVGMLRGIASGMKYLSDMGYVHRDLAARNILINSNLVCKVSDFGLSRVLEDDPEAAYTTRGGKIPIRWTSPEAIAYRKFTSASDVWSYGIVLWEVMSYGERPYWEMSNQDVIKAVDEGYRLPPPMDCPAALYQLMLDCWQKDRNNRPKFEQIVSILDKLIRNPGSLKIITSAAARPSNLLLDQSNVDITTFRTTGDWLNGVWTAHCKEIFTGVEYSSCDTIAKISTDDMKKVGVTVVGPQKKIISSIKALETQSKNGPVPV

[2] = target: Ephrin type-A receptor 4 (Homo sapiens) (UniProt P54764); conditions: at 1 µM
Ephrin type-A receptor 4 (Homo sapiens), sequence (P54764 whole entry): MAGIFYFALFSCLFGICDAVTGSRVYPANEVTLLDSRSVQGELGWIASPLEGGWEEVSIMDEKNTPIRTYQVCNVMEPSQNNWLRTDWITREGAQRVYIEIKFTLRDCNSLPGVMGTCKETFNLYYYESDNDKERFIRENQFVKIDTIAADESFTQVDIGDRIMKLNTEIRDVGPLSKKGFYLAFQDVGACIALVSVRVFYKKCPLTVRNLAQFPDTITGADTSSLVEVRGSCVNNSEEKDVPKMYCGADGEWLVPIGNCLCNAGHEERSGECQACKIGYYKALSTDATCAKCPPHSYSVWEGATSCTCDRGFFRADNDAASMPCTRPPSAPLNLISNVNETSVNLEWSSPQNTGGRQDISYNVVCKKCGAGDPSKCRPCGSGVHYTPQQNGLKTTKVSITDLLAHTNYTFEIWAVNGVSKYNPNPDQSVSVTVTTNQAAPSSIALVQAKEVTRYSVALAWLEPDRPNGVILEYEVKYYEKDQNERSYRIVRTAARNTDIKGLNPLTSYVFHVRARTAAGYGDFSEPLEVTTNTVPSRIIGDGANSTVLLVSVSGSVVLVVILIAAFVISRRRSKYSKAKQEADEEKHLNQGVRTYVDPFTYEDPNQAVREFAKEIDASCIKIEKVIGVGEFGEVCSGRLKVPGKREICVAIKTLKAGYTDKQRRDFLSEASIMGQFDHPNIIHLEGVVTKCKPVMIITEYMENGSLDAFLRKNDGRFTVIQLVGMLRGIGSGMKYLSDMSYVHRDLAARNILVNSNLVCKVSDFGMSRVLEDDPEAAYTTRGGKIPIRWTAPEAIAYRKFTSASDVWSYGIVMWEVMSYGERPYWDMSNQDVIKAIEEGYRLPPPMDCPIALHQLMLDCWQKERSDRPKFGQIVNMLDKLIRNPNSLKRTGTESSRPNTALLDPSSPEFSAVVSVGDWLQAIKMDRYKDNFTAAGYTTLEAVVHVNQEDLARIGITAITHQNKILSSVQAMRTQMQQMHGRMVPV

[3] = target: Ephrin type-A receptor 4 (Homo sapiens) (UniProt P54764); conditions: at 10 µM
[4] = target: Ephrin type-A receptor 5 (Homo sapiens) (UniProt P54756); conditions: at 1 µM
Ephrin type-A receptor 5 (Homo sapiens), sequence (P54756 whole entry): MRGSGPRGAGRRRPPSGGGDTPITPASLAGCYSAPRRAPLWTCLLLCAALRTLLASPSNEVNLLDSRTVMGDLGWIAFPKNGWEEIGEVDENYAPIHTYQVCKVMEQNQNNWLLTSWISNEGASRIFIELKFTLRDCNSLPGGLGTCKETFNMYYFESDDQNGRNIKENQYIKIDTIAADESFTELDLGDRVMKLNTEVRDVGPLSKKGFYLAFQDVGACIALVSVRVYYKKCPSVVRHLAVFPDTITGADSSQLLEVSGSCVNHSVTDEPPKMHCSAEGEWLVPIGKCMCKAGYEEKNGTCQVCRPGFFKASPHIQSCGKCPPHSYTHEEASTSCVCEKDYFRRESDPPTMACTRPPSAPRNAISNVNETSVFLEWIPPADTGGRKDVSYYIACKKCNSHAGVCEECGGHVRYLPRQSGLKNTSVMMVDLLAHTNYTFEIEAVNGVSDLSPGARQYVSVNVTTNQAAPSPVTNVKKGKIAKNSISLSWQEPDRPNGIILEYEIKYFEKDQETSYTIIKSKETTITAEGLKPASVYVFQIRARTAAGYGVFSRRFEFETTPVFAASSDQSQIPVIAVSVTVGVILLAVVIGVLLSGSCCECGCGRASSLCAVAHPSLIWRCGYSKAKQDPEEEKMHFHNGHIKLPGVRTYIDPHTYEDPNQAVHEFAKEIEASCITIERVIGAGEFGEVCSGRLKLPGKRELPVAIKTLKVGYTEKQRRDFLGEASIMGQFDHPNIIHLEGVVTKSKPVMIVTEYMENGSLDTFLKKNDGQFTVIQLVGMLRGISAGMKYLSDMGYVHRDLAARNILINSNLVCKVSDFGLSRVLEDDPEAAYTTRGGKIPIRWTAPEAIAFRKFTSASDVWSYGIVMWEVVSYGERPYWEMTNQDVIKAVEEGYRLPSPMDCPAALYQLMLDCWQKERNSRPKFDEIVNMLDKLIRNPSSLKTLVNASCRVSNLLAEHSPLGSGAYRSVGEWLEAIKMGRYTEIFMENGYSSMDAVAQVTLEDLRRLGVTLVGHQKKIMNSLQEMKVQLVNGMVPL

[5] = target: Ephrin type-A receptor 5 (Homo sapiens) (UniProt P54756); conditions: at 10 µM
[6] = target: Ephrin type-A receptor 7 (Homo sapiens) (UniProt Q15375); conditions: at 1 µM
Ephrin type-A receptor 7 (Homo sapiens), sequence (Q15375 28-998 limits assumed): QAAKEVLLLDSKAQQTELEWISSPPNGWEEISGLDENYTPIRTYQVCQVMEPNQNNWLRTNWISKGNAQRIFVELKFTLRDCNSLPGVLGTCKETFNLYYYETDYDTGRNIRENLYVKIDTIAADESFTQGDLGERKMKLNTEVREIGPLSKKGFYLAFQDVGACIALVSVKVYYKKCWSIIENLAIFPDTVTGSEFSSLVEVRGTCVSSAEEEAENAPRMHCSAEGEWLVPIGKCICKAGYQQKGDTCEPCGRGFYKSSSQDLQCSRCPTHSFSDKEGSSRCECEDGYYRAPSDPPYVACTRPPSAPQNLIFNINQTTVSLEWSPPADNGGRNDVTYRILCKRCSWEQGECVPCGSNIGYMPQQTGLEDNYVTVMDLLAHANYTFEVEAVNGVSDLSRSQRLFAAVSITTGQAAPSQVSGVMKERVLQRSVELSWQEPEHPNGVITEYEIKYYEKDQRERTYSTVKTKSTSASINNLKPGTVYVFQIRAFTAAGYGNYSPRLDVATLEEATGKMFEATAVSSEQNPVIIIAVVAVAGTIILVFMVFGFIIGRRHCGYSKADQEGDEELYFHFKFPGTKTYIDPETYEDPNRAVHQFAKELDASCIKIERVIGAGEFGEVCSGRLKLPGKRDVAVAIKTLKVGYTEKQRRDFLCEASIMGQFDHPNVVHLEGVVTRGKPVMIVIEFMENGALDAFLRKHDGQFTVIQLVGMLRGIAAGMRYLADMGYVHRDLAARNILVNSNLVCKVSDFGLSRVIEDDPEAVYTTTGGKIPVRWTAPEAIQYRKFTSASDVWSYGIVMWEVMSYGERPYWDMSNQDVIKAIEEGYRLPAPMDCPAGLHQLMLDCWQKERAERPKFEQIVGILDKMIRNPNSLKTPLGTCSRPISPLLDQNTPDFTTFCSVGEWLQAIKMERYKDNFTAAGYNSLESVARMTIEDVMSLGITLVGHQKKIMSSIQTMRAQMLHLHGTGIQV

[7] = target: Ephrin type-A receptor 7 (Homo sapiens) (UniProt Q15375); conditions: at 10 µM
[8] = target: T2, Ephrin type-A receptor 8 (Homo sapiens) (UniProt P29322); conditions: at 1 µM
T2 sequence (whole entry): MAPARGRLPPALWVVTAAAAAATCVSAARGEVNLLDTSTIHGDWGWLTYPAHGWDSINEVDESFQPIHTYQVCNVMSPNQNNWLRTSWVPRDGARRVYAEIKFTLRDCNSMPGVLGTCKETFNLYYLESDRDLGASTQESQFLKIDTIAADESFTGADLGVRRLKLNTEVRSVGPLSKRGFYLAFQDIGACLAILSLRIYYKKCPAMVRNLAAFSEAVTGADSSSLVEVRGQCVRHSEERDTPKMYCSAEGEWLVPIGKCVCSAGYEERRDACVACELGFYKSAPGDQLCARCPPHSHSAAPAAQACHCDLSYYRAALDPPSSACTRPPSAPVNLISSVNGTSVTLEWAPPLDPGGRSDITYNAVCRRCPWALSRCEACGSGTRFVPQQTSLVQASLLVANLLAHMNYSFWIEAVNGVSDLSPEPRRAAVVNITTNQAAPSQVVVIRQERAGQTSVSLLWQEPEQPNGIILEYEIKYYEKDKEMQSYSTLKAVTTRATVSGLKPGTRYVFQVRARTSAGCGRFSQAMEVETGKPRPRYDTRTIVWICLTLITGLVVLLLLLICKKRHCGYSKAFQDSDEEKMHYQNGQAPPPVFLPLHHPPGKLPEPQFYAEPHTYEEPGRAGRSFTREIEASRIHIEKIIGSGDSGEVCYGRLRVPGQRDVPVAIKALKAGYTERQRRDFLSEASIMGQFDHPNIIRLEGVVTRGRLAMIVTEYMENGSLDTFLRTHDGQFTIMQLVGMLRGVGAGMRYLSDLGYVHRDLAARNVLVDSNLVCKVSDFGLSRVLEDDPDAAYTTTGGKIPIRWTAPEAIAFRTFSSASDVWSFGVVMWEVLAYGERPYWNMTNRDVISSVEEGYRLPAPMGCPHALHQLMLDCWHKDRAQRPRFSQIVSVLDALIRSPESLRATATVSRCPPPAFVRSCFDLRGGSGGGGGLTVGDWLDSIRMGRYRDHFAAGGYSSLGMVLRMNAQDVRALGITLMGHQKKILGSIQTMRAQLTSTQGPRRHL

[9] = target: T2, Ephrin type-A receptor 8 (Homo sapiens); conditions: at 10 µM
[10] = target: T3, Ephrin type-B receptor 1 (Homo sapiens) (UniProt P54762); conditions: at 1 µM
T3 sequence (whole entry): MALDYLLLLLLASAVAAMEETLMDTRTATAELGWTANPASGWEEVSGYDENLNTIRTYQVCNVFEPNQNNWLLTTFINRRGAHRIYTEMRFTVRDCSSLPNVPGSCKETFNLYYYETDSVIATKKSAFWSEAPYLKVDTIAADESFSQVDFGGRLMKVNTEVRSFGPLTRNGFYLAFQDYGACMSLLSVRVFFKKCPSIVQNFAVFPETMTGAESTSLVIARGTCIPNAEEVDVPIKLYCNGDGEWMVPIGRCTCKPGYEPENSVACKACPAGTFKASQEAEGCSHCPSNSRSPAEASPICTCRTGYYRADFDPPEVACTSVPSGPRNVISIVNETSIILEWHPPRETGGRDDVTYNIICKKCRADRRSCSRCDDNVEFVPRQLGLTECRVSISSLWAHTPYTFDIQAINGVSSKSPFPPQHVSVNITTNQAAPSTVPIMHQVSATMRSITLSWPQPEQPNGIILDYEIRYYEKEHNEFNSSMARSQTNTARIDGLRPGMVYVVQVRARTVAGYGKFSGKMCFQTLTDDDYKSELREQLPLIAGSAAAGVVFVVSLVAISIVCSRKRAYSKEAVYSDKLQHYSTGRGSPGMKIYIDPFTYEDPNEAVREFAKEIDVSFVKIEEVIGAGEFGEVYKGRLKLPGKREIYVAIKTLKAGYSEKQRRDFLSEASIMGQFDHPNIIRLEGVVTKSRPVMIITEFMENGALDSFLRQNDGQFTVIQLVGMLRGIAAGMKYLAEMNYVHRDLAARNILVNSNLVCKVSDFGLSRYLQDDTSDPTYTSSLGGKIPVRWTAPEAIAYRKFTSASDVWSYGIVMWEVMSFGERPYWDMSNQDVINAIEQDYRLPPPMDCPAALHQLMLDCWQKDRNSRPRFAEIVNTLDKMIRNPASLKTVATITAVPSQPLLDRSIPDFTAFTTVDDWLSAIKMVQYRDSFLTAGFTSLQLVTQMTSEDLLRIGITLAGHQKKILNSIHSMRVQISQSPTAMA

[11] = target: T3, Ephrin type-B receptor 1 (Homo sapiens); conditions: at 10 µM
[12] = target: T4, Ephrin type-B receptor 2 (Homo sapiens) (UniProt P29323); conditions: at 1 µM
T4 sequence (whole entry): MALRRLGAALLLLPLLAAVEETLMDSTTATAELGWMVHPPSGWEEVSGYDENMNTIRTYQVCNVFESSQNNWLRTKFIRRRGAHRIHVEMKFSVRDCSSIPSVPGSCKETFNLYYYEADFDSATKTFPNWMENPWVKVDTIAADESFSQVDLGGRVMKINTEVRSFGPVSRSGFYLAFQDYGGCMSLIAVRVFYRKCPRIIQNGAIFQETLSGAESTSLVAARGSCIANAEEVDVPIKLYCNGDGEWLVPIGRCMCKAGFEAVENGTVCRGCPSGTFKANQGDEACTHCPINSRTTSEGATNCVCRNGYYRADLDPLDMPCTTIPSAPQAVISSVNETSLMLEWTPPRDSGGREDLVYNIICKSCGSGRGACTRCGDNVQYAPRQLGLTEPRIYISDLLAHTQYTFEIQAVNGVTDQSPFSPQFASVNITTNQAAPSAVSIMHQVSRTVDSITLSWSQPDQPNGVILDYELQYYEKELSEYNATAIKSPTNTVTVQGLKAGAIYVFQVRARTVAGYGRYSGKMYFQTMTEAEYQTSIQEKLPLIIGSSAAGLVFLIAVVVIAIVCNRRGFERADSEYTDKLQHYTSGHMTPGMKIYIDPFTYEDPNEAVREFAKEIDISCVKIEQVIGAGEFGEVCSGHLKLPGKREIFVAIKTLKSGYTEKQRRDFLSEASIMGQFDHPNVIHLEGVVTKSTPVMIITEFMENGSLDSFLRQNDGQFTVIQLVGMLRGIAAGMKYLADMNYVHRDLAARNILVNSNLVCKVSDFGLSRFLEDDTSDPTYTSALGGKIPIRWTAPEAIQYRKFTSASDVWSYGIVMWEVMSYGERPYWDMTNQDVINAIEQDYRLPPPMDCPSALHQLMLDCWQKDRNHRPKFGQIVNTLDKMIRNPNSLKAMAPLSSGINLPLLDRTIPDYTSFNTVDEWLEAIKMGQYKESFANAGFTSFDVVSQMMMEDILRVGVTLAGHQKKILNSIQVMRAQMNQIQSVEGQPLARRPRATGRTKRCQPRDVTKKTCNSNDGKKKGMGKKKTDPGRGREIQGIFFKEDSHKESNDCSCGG

[13] = target: T5, Ephrin type-B receptor 3 (Homo sapiens) (UniProt P54753); conditions: at 1 µM
T5 sequence (whole entry): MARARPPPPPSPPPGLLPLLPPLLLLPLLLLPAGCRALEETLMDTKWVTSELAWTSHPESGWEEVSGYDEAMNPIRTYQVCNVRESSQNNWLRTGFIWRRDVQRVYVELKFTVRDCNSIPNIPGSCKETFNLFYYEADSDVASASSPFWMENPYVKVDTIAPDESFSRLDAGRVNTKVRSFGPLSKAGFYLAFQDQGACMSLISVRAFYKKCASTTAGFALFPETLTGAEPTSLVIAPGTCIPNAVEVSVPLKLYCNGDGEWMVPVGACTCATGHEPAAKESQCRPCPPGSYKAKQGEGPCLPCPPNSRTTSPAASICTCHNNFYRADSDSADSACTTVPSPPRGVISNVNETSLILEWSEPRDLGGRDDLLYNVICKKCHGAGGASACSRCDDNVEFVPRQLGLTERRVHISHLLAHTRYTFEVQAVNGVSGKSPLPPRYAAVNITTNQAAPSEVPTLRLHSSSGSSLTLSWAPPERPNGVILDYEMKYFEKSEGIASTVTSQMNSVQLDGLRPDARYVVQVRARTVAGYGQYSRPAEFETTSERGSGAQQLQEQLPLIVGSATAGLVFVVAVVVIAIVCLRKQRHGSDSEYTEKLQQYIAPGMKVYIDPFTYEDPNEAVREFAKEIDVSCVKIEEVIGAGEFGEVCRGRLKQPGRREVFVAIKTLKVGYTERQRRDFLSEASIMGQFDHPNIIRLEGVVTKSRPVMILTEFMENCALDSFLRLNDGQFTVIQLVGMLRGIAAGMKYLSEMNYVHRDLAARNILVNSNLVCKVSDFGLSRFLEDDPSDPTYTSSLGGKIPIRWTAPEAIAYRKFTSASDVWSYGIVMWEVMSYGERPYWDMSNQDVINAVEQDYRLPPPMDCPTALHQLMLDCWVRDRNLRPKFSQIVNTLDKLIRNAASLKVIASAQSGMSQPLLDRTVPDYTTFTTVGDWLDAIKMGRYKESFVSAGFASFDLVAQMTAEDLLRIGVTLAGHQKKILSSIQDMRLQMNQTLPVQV

[14] = target: T5, Ephrin type-B receptor 3 (Homo sapiens); conditions: at 10 µM
[15] = target: T6, Ephrin type-B receptor 4 (Homo sapiens) (UniProt P54760); conditions: at 1 µM
T6 sequence (whole entry): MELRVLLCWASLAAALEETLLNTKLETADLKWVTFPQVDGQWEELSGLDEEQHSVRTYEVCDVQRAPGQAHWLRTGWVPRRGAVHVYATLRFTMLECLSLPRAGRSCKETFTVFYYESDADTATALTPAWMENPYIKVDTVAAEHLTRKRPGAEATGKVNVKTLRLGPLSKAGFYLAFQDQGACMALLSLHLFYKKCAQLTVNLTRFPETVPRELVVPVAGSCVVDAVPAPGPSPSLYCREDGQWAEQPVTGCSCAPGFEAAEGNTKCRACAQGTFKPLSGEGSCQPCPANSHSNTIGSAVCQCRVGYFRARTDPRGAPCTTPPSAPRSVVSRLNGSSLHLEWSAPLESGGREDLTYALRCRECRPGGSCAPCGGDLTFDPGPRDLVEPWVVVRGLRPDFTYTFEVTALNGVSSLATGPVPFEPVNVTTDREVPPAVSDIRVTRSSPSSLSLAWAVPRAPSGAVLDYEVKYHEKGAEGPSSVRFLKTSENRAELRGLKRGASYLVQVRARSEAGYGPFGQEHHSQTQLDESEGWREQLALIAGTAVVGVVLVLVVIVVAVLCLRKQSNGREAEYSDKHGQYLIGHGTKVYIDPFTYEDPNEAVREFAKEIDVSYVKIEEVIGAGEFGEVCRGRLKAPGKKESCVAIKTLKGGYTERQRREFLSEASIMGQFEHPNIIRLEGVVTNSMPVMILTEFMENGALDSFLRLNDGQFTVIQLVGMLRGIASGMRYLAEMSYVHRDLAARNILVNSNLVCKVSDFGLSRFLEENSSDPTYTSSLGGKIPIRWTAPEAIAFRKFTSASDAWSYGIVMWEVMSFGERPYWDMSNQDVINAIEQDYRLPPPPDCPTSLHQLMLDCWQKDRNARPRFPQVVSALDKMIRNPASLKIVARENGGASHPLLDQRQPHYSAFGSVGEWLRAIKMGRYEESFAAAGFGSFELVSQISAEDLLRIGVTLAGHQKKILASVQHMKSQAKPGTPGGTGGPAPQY

[16] = target: T6, Ephrin type-B receptor 4 (Homo sapiens); conditions: at 10 µM
[17] = target: Receptor tyrosine-protein kinase erbB-4 (Homo sapiens) (UniProt Q15303); conditions: at 1 µM
Receptor tyrosine-protein kinase erbB-4 (Homo sapiens), sequence (Q15303 whole entry): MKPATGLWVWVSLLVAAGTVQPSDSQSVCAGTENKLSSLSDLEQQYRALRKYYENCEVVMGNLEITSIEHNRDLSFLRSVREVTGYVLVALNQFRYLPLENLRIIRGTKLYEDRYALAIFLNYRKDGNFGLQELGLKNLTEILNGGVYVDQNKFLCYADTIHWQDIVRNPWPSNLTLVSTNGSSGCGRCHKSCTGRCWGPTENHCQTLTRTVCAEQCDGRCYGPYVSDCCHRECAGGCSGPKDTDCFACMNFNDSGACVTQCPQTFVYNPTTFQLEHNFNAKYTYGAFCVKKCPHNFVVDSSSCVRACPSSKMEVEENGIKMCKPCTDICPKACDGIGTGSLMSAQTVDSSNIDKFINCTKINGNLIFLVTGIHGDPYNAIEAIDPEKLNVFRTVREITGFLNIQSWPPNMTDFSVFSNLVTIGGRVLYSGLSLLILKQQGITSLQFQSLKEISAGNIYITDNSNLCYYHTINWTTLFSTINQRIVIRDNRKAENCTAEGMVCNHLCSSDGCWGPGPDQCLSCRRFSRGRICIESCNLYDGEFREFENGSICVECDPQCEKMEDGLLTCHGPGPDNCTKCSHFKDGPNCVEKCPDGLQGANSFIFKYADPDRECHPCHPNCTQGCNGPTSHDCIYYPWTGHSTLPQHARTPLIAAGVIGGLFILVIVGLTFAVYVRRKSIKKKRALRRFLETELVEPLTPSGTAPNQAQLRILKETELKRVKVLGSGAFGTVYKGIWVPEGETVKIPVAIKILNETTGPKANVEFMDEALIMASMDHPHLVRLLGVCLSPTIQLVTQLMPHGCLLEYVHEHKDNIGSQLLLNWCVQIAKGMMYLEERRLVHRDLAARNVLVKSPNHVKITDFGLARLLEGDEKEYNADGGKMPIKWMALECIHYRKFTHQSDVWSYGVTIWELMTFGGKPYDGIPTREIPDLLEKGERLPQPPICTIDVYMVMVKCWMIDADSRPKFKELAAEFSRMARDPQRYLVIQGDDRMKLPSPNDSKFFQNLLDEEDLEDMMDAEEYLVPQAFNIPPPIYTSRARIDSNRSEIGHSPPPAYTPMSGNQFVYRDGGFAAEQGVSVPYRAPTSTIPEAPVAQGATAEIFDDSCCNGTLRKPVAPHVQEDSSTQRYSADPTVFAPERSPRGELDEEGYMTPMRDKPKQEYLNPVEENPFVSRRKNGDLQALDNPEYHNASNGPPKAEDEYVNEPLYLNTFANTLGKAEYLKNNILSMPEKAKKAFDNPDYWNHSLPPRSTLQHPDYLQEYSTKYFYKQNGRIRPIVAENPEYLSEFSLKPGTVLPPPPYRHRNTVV

[18] = target: Receptor tyrosine-protein kinase erbB-4 (Homo sapiens) (UniProt Q15303); conditions: at 10 µM
[19] = target: Focal adhesion kinase 1 (Homo sapiens) (UniProt Q05397); conditions: at 1 µM

Q: Which results are given for COc1cc2ncnc(N3CCN(C(=O)Nc4ccc(Oc5ccccc5)cc4)CC3)c2cc1OC?
A: residual activity [1]: 112%; residual activity [2]: 99%; residual activity [3]: 101%; residual activity [4]: 117%; residual activity [5]: 124%; residual activity [6]: 95%; residual activity [7]: 93%; residual activity [8]: 87%; residual activity [9]: 99%; residual activity [10]: 96%; residual activity [11]: 102%; residual activity [12]: 114%; residual activity [13]: 110% (inactive); residual activity [14]: 146%; residual activity [15]: 98%; residual activity [16]: 112%; residual activity [17]: 100%; residual activity [18]: 145%; residual activity [19]: 108%
